The values below come from PubChem BioAssay AID1645855 (Buhrlage Lab, Dana-Farber Cancer Institute and Novartis …, 2021).

Among all 47,000 compounds or so, about 3,100 (6.6%) were called active. For the sample, actives were picked, then their nearest neighbours and some compounds at random. Values without a mark were called inactive. Rule as the data show it: active = inhibition above about 30%; inactive = the rest.

This test deals with Ubiquitin carboxyl-terminal hydrolase 17-like protein 5 (Homo sapiens) (UniProt A8MUK1). In words: blocks human USP17 ubiquitin-rhodamine cleavage (AID 1645855). The settings on record: purified USP17, Ub-rhodamine cleavage fluorescence, 3 h; at 50 µM; active compounds read high.
Chain of Ubiquitin carboxyl-terminal hydrolase 17-like protein 5 (Homo sapiens) (A8MUK1 whole entry, looked up): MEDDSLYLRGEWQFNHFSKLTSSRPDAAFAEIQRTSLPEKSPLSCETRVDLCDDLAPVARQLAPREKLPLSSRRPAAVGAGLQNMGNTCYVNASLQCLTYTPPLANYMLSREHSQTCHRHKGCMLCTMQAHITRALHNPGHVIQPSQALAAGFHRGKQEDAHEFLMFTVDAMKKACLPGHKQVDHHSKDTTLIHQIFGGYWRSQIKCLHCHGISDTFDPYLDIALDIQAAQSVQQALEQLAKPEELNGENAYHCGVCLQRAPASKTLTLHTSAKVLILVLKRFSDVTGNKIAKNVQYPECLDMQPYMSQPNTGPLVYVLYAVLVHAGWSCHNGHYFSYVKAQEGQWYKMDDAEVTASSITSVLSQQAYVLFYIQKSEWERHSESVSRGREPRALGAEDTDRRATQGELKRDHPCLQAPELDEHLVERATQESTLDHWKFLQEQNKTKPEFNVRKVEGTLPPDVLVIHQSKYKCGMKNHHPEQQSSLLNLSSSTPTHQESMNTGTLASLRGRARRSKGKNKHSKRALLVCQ
In the case of `CC1=N[C@@]2(CC[C@@H]3CN(C(=O)Nc4ccccc4C)C[C@@H]32)C(=O)N1CC1CC1`, the inhibition was -23.9%.
Next, `CCN(CC)c1ccc2ccc(C(=O)NCCc3ccccn3)cn12`: -61.8%; `COc1ccccc1CNCc1c(C(=O)O)c(C)n(-c2ccccc2)c1C`: 6.79%; `COCCn1c(=O)[nH]c2cc(C(=O)NCCNc3ccc([N+](=O)[O-])cc3C#N)ccc2c1=O`: 53.7% (active).
With `Cc1nnc(C(=O)Nc2ccc(C(=O)NCc3ccccc3C)cc2)s1` the figure was 68.1% (active).
With `CN1Cc2c(C(=O)NCC3CCCO3)ncn2-c2ccccc2S1(=O)=O` (stereo not given) the figure was -13.6%; with `COC(=O)c1cccc(Nc2c(-c3ccccc3)nc3cnc(Br)cn23)c1`, -68.2%.
Turning to `COC(=O)c1cccc(Oc2nc(OC)nc(OC)n2)c1`, the inhibition was -1.33%.
On to `Cc1nnc(-c2cn(CC(=O)NC3CCCCC3)c3ccccc23)o1`, for which the inhibition was 6.87%.
Turning to `O=C(CSc1nccn1C1CCCCC1)Nc1ccccc1F`, the inhibition is 20.2%.
Next, `CCOC(=O)C1(Cc2cc(-c3ccccc3F)no2)CCN(CC)CC1`: -12.6%; `COCCNC(=O)C1c2ccccc2C(=O)N(C2CCCC2)C12CCCCC2` (stereo not given): -1.76%; `CCCc1nc2sc3c(N4CCC(C)CC4)ncnc3c2c2c1CCC2`: -14.3%.
`Cc1ccn2cc(-c3ccc(NS(=O)(=O)c4cc(C)c(C)cc4C)cc3)nc2n1`: the inhibition is -32.9%.
With `CCNC(=O)c1cccc(Nc2c(-c3ccc(Cl)cc3)nc3cnccn23)c1` the figure was -21.3%.
Take `Cc1ccc(C(=O)N(Cc2cc(=O)[nH]c3ccccc23)C(C)C)cc1F`: the inhibition was 0.00655%.
Next, `COc1ccccc1CNC(=O)c1c(O)c2cccnc2n(-c2ccccc2)c1=O`: -4.34%; `O=C(NCc1ccc2c(c1)OCO2)c1ccc(CS(=O)c2ccc(Cl)cc2)o1` (stereo not given): -0.0116%.
With `Cc1cc(F)ccc1NC(=O)Cc1n[nH]c(Cc2ccccc2)n1` the figure was -9.74%; with `COc1ccccc1CC(=O)Nc1cc(S(=O)(=O)N2CCOCC2)ccc1N1CCN(C)CC1`, -26.7%; with `COc1ccc(CC(=O)Nc2cnc(-c3ccccc3)nc2)cc1`, 2.89%.
Next, `CC(C)(C)n1nc(C2CC2)c(Br)c1NC(=O)c1ccccc1F`: 93.7% (active).
Regarding `Cc1cnc(N2CCC3(CC2)[C@@H]2CN(Cc4cccnc4)C[C@@H]2C(=O)N3C)nc1`, the inhibition is -34.9%.
As for `CC(=O)NC(Cc1ccccc1C)C(=O)NC1CCN(C(=O)Nc2cccc(C)c2)CC1` (stereo not given), the inhibition was 1.56%.
With `COc1cccc(NC(=O)c2ccc3c(c2)N(S(C)(=O)=O)CC3)c1` the figure was 30.4% (active).
